Bioassay records deposited in PubChem BioAssay by National Center for Advancing Translational Sciences (NCATS).
Only some compounds are listed: those with a hit (about 12% of all), similar ones and a draw of the others.
G9a block – inhibitors of human histone lysine methyltransferase G9a; Q96KQ7; AID 504332; G9a H3K9 monomethylation, AlphaScreen, 2 h; actives 8.8% (n = 350,000); Potency, µM (series often up to 102 µM), most hits filed as inhibitors; also: nearly all actives have a fitted effect of over 75% in size
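Using a bead-based AlphaScreen, monomethylated H3K9 product from 2 h room-temperature reactions (G9a 20 nM, peptide 500 nM, SAM 20 uM) was detected with 0.5 ug/mL rabbit anti-H3K9me1 antibody.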
Sfp inh – blocks B. subtilis Sfp PPTase activity. Biochemical Sfp PPTase activity, qHTS. Potency, µM, hits mostly inhibitors. actives 3.5% (n = 310,000). AID 1490;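 also: the enzyme is Sfp with the accession as filed and its product quenches rhodamine fluorescence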
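Buffer: 50 mM Hepes-Na pH 7.6, 10 mM MgCl2, 0.01% Nonidet P-40, 0.01% BSA. Enzyme 15 nM, pre-exposed to compound 15 min; substrates then added and fluorescence change tracked over 30 min.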
JMJD2A Tudor inh – blocks the human JMJD2A Tudor domain | O75164 | AlphaScreen JMJD2A-Tudor / H3K4me3 peptide binding | Potency, µM (doses to about 114 µM), usual class: inhibitors | actives 4.4% (n = 390,000) | AID 504339; also: nearly all actives have a fitted effect of over 50% in size
BAZ2B block – inhibitors of human BAZ2B bromodomain; AlphaScreen BAZ2B-H3K14Ac peptide displacement; Potency, µM (top dose mostly 114 µM), hits mostly inhibitors; actives 4.4% (n = 360,000); Q9UIF8; AID 504333; also: nearly all actives have a fitted effect of over 60% in size
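BAZ2B (50 nM) with biotin-H3(5-23)K14Ac peptide (50 nM) in PBS pH 7.4, 0.01% Tween-20, preformed 30 min, then compound 30 min at room temperature; top concentration 110uM. AlphaScreen streptavidin donor/nickel chelate acceptor beads (10 ug/mL final), 20 min dark, signal read.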
HP1b binding inh – inhibitors of HP1-beta chromodomain binding to methylated histone tails; P83916; actives 0.56% (n = 390,000); AID 540317; AlphaScreen HP1-beta / biotin-H3K9me3 peptide binding; Potency, µM (titrated, usually from 114 µM), hits mostly inhibitors; also: nearly all actives have a fitted effect of over 70% in size
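HP1-beta protein (50 nM final) preincubated 30 min at room temperature with biotinylated H3(1-18)K9me3 peptide (50 nM) in PBS pH 7.4, 0.01% Tween-20, then compound added for 30 min. AlphaScreen streptavidin donor/nickel chelate acceptor beads (10 ug/mL final), 30 min dark, luminescence read.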
Each line names hits and unclear results; the compound was inactive in the other large screens; ! = a repeat was not active. Calls follow the shape of the dose curve; as a rule, active = well fitted curve in the direction sought with a large enough effect; inconclusive = small, poorly fitted or top-dose-only effect, or another doubt; inactive = no such curve, though single readings can be large; an effect the other way counts as inactive or inconclusive.

Cc1ccsc1CN(C)C(=O)C(NC(=O)c1cccc(S(=O)(=O)N2CCOCC2)c1)C(C)C (configuration not stated)	none (no result: Sfp inh)
COc1ccccc1N=C(C)C1=C(O)CC(c2ccccc2)CC1=O (configuration not stated)	G9a block 50.1µM, JMJD2A Tudor inh inconclusive, BAZ2B block inconclusive
CC1=NOC(=O)/C1=C\c1ccc(-c2ccc(Br)cc2)o1	G9a block 5.01µM, Sfp inh 44.7µM, JMJD2A Tudor inh inconclusive, BAZ2B block 11.2µM
COc1ccccc1NS(=O)(=O)c1cccc(C(=O)N/N=C/c2c(C)nn(-c3ccccc3)c2N2CCCC2)c1	none
CCN(CC)c1ccc(N=C2C=CC(=O)C=C2NC(C)=O)cc1	JMJD2A Tudor inh 10µM, HP1b binding inh 25.1µM (no result: G9a block, Sfp inh, BAZ2B block)
CCN(CC)C(=O)C1CCN(Cc2ccc(OCc3ccccc3)cc2)CC1	G9a block 10µM, JMJD2A Tudor inh 22.4µM, BAZ2B block inconclusive, HP1b binding inh inconclusive
C=CC[n+]1c(-c2ccc(Cl)cc2Cl)csc1Nc1c(C)n(C)n(-c2ccccc2)c1=O	G9a block inconclusive, JMJD2A Tudor inh inconclusive, BAZ2B block 40µM, HP1b binding inh inconclusive
Cc1ccccc1-c1cccc([C@@H]2C[C@H]3CN(Cc4cccnc4)C(=O)[C@]34CCCN24)c1	G9a block 50.1µM, JMJD2A Tudor inh inconclusive
O=C(N/N=C/c1ccc(-c2cccc([N+](=O)[O-])c2)o1)[C@H]1C[C@@H]1c1ccccc1	none
O=C(CCc1ccccc1)N1CCCC(Nc2ccc(F)cc2)C1 (configuration not stated)	none
O=Cc1cc(N=Nc2ccccc2Cl)ccc1O	G9a block 10µM, JMJD2A Tudor inh 25µM, BAZ2B block 10µM, HP1b binding inh inconclusive
Cc1ccc(S(=O)(=O)NC(=O)Nc2ncc3c(n2)CC(c2ccco2)CC3=O)cc1 (configuration not stated)	G9a block 18µM
O=C(O)CSc1nnc(CNc2ccc(F)cc2)n1-c1ccccc1	BAZ2B block 79µM
NC(=O)[C@@H]1[C@@H]2C(=O)N(c3ccc(F)cc3)C(=O)[C@@H]2[C@H]2C=Cc3ccccc3N21	G9a block 8.91µM, Sfp inh 56.2µM, HP1b binding inh inconclusive
Cc1ccnc(N2C(=O)c3ccccc3C2O)c1 (configuration not stated)	none
O=C(O)C(c1ccccc1)C1(O)CCC1 (configuration not stated)	none (no result: G9a block, Sfp inh, BAZ2B block)
CCNC(=S)N(Cc1cccs1)Cc1cc2cc(OCC)ccc2[nH]c1=O	none
Cc1cc(C)cc(OCC(=O)Nc2ccc(N3CCCCC3)cc2)c1	HP1b binding inh inconclusive (no result: Sfp inh)
N#Cc1c(-c2ccccc2F)cc(C2CC2)nc1SCC(=O)c1cccs1	G9a block 45µM
COc1ccc(OC)c(CN2CCC(Cc3ccccc3)CC2)c1	JMJD2A Tudor inh 50µM, BAZ2B block 56µM, HP1b binding inh inconclusive (no result: G9a block)
CC1CCC2C(C1)Nc1c(C(=O)O)cccc1C2(C)C (configuration not stated)	BAZ2B block 79.4µM (no result: G9a block)
COc1ccc(N2CCN(CCNC(=O)Nc3ccc([N+](=O)[O-])cc3OC)CC2)cc1	G9a block 45µM, JMJD2A Tudor inh 50µM, BAZ2B block inconclusive, HP1b binding inh inconclusive
O=C(O)c1cc(N/N=C/c2ccc(-c3ccc(F)cc3)o2)ccc1Cl	G9a block 50.1µM, BAZ2B block inconclusive
O=C(c1ccc(=O)[nH]c1)N1CCN(S(=O)(=O)c2cc(C(F)(F)F)ccc2Cl)CC1	G9a block inconclusive
Cc1ccc(/C=C/C(=O)OCC(=O)Nc2ccc3[nH]c(=O)[nH]c3c2)o1	G9a block 40µM (no result: Sfp inh)
O=C(Oc1ccccc1C(=S)N1CCOCC1)c1ccccc1	G9a block 45µM
O=S(=O)(Nc1nc2ccccc2nc1NCc1ccco1)c1cccs1	G9a block 50µM
COc1ccc2c([N+](=O)[O-])c(Cl)[nH]c2c1	G9a block 25µM, JMJD2A Tudor inh 56µM, BAZ2B block 79µM, HP1b binding inh inconclusive
CCOC(=O)N1CCN(C(=O)c2ccc(OC)c(S(=O)(=O)N3CCOCC3)c2)CC1	none
CCOc1ccc(NCc2cccn2-c2nnc(N3CCC(C(=O)NCCCN4CCCCC4)CC3)s2)cc1	G9a block 39.8µM, JMJD2A Tudor inh 50.1µM, BAZ2B block 39.8µM, HP1b binding inh inconclusive
Cc1nn(C(C)C(=O)O)c(C)c1[N+](=O)[O-] (configuration not stated)	none
CCn1c(COc2ccc3c(c2)OCO3)nnc1SCC(=O)c1ccc(Cl)cc1	G9a block 50.1µM
COc1ccc2c(C)c(C(=O)O)oc2c1	none
COc1ccc(N2CCN(C(=O)c3cccc(F)c3)CC2)c([N+](=O)[O-])c1	JMJD2A Tudor inh inconclusive, BAZ2B block inconclusive
COc1ccc(N2CCN(C(=O)c3ccc4ccccc4n3)CC2)cc1	G9a block 70.8µM
COc1ccc(C2CC(c3c(O)n(C4CCCCC4)c(=O)[nH]c3=O)=Nc3ccccc3S2)cc1 (configuration not stated)	none (no result: Sfp inh)
CCOc1ccc(NCc2nnc(SCc3ccccc3Cl)n2-c2ccccc2)cc1	G9a block inconclusive, JMJD2A Tudor inh 35µM, BAZ2B block 20µM
COc1cc(C2NC(=S)NC(c3ccccc3)=C2C(C)=O)cc(Br)c1OCC(N)=O (configuration not stated)	G9a block inconclusive
Cn1cnnc1SCC(=O)c1ccc2c(c1)CCCC2	G9a block inconclusive (no result: BAZ2B block)
COc1cc(NC(=O)CN2c3cccc4cccc(c34)S2(=O)=O)cc(OC)c1OC	G9a block inconclusive
CCOc1ccc2oc(C(=O)OCC(=O)N3C(C)CCCC3C)c(C)c2c1 (configuration not stated)	none (no result: Sfp inh)
O=C(Nc1ccc(Oc2nnc(-c3ccccc3)c3ccccc23)cc1)c1ccccc1	none
COc1cccc2c(=O)cc(C)n(CC(=O)Nc3ccc(Br)cc3)c12	none
Nc1nnc(SC2CC(=O)N(c3ccccc3)C2=O)s1 (configuration not stated)	G9a block 8.9µM, Sfp inh 79µM, JMJD2A Tudor inh 45µM, HP1b binding inh inconclusive
CCCCNC(=O)CCn1nc(-c2ccccc2)c2ccccc2c1=O	none
CCCS(=O)(=O)c1nc(S(=O)(=O)c2ccc(C)cc2)c(NCc2ccccn2)s1	G9a block 35µM
CCN(CC)S(=O)(=O)c1cc(NC(=O)C(C)N2CCc3ccccc32)ccc1C (configuration not stated)	G9a block 25µM, JMJD2A Tudor inh inconclusive (no result: BAZ2B block)
O=S(=O)(c1ccccc1)N1CCN(S(=O)(=O)c2ccccc2)CC1	none (no result: G9a block, Sfp inh, BAZ2B block)
COc1cc(NS(=O)(=O)c2ccc([N+](=O)[O-])cc2)c2ncccc2c1	JMJD2A Tudor inh 56µM (no result: G9a block, BAZ2B block, HP1b binding inh)
COc1ccc(N2Cc3cccc(C(=O)Nc4ccc(Cl)cc4)c3C2=O)cc1	BAZ2B block inconclusive (no result: Sfp inh)
COc1ccc(CCNC(=O)C2CCCN(c3ncnc4c3nc3n4CCCCC3)C2)c(OC)c1 (configuration not stated)	none
CCOc1ccc(NC(=O)c2ccc(NCC(=O)N3CCCCCC3)cc2)cc1	G9a block 25.1µM
c1ccc2c(c1)ncn2Cc1nnc2sc(-c3ccc4c(c3)OCO4)nn12	BAZ2B block inconclusive, HP1b binding inh inconclusive (no result: G9a block)
Clc1ccc(-c2ccc(CNCc3ccccn3)o2)cc1	G9a block inconclusive, JMJD2A Tudor inh 79µM, BAZ2B block 20µM
NC(=O)C1(N2CCCCC2)CCN(C(=S)Nc2ccc(S(N)(=O)=O)cc2)CC1	Sfp inh 4µM (no result: G9a block)
Cc1cccc(Oc2ccc3c(c2)Oc2ccccc2NC3=O)c1	JMJD2A Tudor inh 50.1µM, BAZ2B block 50.1µM (no result: Sfp inh)
COc1ccccc1NC(=S)NNC(=O)c1ccccc1	none (no result: G9a block, Sfp inh, BAZ2B block)
CC(=O)c1ccc(C(=O)N2CCc3c([nH]c4ccccc34)C2c2cccc(C)n2)s1 (configuration not stated)	G9a block inconclusive, JMJD2A Tudor inh inconclusive
